Compound activity as filed in PubChem BioAssay.
A selection: hits, their analogues and other compounds. The true share with any hit is near 2.1%.
Env fusion inh – HIV envelope-mediated fusion inhibition. HeLa-JRFL Env/CEM21 cell fusion, luciferase. inhibition, % at 12.3 µM. 360,000 tested, 1.1% active. AID 651610;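 active = mean replicate inhibition score of at least 50 and every replicate individually at or above 50; inconclusive = only one of the two criteria met; inactive = mean below 50 and not all replicates reaching 50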
MLL AF4-AF9 inh – inhibitors of human MLL-AF4/AF9 interaction | P42568 | AlphaScreen, biotin-AF4 peptide binding to FLAG-AF9 | inhibition, % at 10 µM | 350,000 tested, 0.47% active | AID 651704;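 active = every replicate reaching a set inhibition limit, whatever the replicate mean, cut at about 25% in these data; inconclusive = mean inhibition reaches that limit but some replicates miss it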
GSIS activator – primary screen for activators of insulin secretion dependent on glucose, INS-1E cells, GLuc reporter luminescence; INS-1E GLuc reporter insulin secretion, 2-3 h; activation, % at 16.6 µM; 370,000 tested, 0.61% active;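 active = lowest replicate activation of at least 40%, so every replicate reaches that level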
NSD2 inh – NSD2 (human) methyltransferase inhibition; O96028; NSD2 peptide methylation, AlphaScreen, 120 min; inhibition, % at 12.5 µM; 310,000 tested, 0.54% active; AID 743445; in the data active = inhibition above about 50%
Target sequence (O96028 whole entry, looked up): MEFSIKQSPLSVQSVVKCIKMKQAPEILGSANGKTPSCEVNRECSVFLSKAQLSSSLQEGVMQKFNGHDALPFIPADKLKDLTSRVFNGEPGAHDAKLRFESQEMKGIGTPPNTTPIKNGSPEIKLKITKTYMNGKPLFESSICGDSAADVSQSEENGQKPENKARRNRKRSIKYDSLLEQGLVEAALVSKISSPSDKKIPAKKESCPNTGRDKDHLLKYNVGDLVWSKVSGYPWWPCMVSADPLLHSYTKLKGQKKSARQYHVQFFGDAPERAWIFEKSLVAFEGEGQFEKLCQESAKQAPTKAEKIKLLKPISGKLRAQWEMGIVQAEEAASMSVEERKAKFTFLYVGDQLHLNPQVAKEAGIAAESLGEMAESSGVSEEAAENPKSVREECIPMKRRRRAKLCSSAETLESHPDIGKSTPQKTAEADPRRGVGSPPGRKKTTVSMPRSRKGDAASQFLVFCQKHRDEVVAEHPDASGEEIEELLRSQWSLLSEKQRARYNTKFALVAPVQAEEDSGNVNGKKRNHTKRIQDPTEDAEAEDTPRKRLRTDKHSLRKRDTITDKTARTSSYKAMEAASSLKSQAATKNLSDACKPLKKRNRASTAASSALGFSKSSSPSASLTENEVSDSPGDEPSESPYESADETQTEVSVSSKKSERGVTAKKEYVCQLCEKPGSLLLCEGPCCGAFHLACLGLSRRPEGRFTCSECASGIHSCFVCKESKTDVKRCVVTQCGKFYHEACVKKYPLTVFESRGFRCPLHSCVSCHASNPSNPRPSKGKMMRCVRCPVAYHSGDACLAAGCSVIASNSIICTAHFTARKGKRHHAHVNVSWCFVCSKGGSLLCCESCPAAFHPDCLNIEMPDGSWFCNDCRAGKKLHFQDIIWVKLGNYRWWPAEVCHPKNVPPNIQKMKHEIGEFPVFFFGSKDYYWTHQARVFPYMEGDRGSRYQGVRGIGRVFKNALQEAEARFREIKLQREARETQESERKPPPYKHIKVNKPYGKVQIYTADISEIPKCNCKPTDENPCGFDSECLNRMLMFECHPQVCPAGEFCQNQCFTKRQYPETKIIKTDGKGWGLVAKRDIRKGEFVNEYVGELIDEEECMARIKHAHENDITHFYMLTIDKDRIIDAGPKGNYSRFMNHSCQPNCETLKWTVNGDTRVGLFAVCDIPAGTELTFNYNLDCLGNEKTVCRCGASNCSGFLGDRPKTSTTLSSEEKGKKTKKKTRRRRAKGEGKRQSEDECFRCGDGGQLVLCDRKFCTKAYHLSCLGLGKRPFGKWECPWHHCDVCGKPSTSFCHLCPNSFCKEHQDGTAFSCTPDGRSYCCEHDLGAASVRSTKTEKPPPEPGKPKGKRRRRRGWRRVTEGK
PGC1a acetyl inh – PGC1a acetylation modulation, inhibitor mode. AID 651687. U2OS PGC1a acetylation, AlphaScreen anti-acetyl-lysine; with virally co-expressed GCN5 acetyltransferase. inhibition, % at 15.6 µM. 350,000 tested, 0.17% active;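 active = every replicate shows inhibition of at least 40%; inconclusive = mean inhibition at least 40% but some replicate below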
Large screens that a line does not name were inactive; ! = not confirmed by another sample; [ ] = another dose, or the depositor's remark.

CN1CC(COCc2ccccc2)Oc2ccccc2S1(=O)=O (stereo not given)	none (no result: NSD2 inh)
S=C(NCc1ccco1)N1CCN(c2nc(-c3ccc(Cl)cc3)cs2)CC1	none
CN(C)CCNS(=O)(=O)c1ccc(N2CCN(c3ccc(F)cc3)CC2)c([N+](=O)[O-])c1	MLL AF4-AF9 inh 27.6 (no result: PGC1a acetyl inh)
CCN(CC)CCCNC(=O)c1ccc2c(Cl)c3c(nc2c1)CCCC3	none (no result: PGC1a acetyl inh)
CCCC(=O)N(Cc1cc(=O)[nH]c2ccccc12)c1cccc(C)c1	none
CCOc1ccc(C(=O)NCC(=O)OCCN2C(=O)c3ccccc3C2=O)cc1OCC	GSIS activator 57 (no result: Env fusion inh, PGC1a acetyl inh)
C[C@@H]1CN([C@H](C)CO)C(=O)c2cccc(NC(=O)C3CCCCC3)c2O[C@H]1CN(C)Cc1ccccc1	Env fusion inh 74[16.7 µM] (no result: NSD2 inh, PGC1a acetyl inh)
Nc1c(C(=O)NCc2ccccc2)c2nc3ccccc3nc2n1CCCN1CCOCC1	none (no result: PGC1a acetyl inh)
O=C1C(=Cc2ccc(Cl)cc2)Cc2ccccc21	none (no result: PGC1a acetyl inh)
C[C@H](CO)N1C[C@H](C)[C@@H](CN(C)C(=O)NC2CCCCC2)Oc2c(cccc2N(C)C)C1=O	Env fusion inh 85! (no result: NSD2 inh)
CCS(=O)(=O)c1ncc(Cl)c(C(=O)Nc2ccc(S(=O)(=O)N3CCCC(C)C3)cc2)n1 (stereo not given)	Env fusion inh 57 (no result: PGC1a acetyl inh)
CCCCN(C(C)=O)C1CC(=O)N(c2ccc(OCCC)cc2)C1=O (stereo not given)	Env fusion inh inconclusive
COC(=O)C(NC(=O)c1ccccc1)C(C)(C)SCc1ccccc1 (stereo not given)	none (no result: PGC1a acetyl inh)
C[C@H]1CN([C@@H](C)CO)C(=O)Cc2cc(NC(=O)Nc3cccc4ccccc34)ccc2O[C@H]1CN(C)S(=O)(=O)c1ccccc1	Env fusion inh 71.4[16.7 µM] (no result: NSD2 inh)
CC(=O)N(C)C[C@@H]1Oc2cc(-c3ccncc3)ccc2S(=O)(=O)N([C@H](C)CO)C[C@H]1C	none (no result: NSD2 inh)
CCC(=O)N1CC2(C1)[C@H](c1ccccc1)[C@@H](CO)N2Cc1ccccc1F	none (no result: Env fusion inh, NSD2 inh)
O=S(=O)(/C=C/c1ccccc1)N1CCc2ccccc2C1	none
O=C(C[C@H]1C[C@@H]2c3cc(NC(=O)C4CCC4)ccc3O[C@@H]2[C@H](CO)O1)NCc1ccc2c(c1)OCO2	none (no result: NSD2 inh)
NC(=S)n1[nH]c(-c2ccc([N+](=O)[O-])cc2)c(N=Nc2cccc([N+](=O)[O-])c2)c1=O	Env fusion inh 63
Cc1cc(C)cc(SCc2noc(C(=O)NCC3CC3)c2C(=O)NCC2CC2)c1	none (no result: NSD2 inh, PGC1a acetyl inh)
COc1ccc(C(=O)Nc2cccnc2Cl)cc1OC	GSIS activator 47
O=C(c1cccc([N+](=O)[O-])c1)N1CCN(S(=O)(=O)/C=C/c2ccccc2)CC1	none (no result: Env fusion inh)
COc1ccccc1C(=O)NNC(=S)NC(=O)c1sc2ccccc2c1Cl	none (no result: MLL AF4-AF9 inh, PGC1a acetyl inh)
CC(C)(C)C(=O)COC(=O)C1CC(=O)N(c2ccccc2)C1 (stereo not given)	none
COc1ccc(CNC(=O)Cn2nnc3ccccc3c2=O)cc1	none
CN(C)c1ccc(NC(=S)Nc2ccc3c(c2)c(=O)n(C)n3-c2ccc(C(C)(C)C)cc2)cc1	Env fusion inh 58.0
O=C(CN1CCN(c2nc(-c3ccc(Cl)cc3)cs2)CC1)NCc1ccco1	Env fusion inh 60 (no result: MLL AF4-AF9 inh)
COc1ccc(C#Cc2ccc([C@H]3[C@H]4CN(Cc5ccccc5F)CCCCN4[C@H]3CO)cc2)cc1	none (no result: Env fusion inh, NSD2 inh)
C[C@H](CO)N1C[C@H](C)[C@H](CN(C)S(=O)(=O)c2ccccc2)Oc2ccc(NC(=O)Nc3cccc4ccccc34)cc2CC1=O	Env fusion inh 85.2[16.7 µM] (no result: NSD2 inh)
O=C1C=C(Nc2cccc3cccnc23)c2ccccc2C1=O	NSD2 inh 104
COc1ccccc1C1c2[nH]c3ccccc3c2CCN1Cc1cnc(C)s1 (stereo not given)	none
Cc1noc(C)c1S(=O)(=O)N(C)C[C@@H]1Oc2ccc(NC(=O)Nc3cccc4ccccc34)cc2CC(=O)N([C@@H](C)CO)C[C@@H]1C	Env fusion inh 59[16.7 µM] (no result: NSD2 inh)
CC(OC(=O)c1ccccc1O)C(=O)Nc1cccc(Cl)c1 (stereo not given)	none (no result: PGC1a acetyl inh)
COc1ccc(C2CCCN2C(=S)Nc2c(C)cccc2C)cc1OC (stereo not given)	none (no result: GSIS activator)
CCOc1ccc(N2CC(C(=O)Nc3cccc(S(=O)(=O)N4CCCCC4)c3)CC2=O)cc1 (stereo not given)	none (no result: PGC1a acetyl inh)
Cc1ccc(NC(=O)Cn2c(=O)n(Cc3ccco3)c(=O)c3ccccc32)c(C)c1	none (no result: MLL AF4-AF9 inh, GSIS activator)
N#Cc1cn(-c2ccccc2)nc1-c1ccc2c(c1)OCCO2	none (no result: Env fusion inh, MLL AF4-AF9 inh, GSIS activator)
CO[C@@H]1CN(C)C(=O)c2ccc(NC(=O)Nc3ccc4c(c3)OCO4)cc2OC[C@H](C)NC[C@@H]1C	none (no result: NSD2 inh)
C[C@H](CO)N1C[C@H](C)[C@H](CN(C)C(=O)Nc2ccc(F)cc2)Oc2ncc(C#CCC3CCCC3)cc2C1=O	none (no result: NSD2 inh)
Cc1noc(C)c1NC(=O)Nc1cccc2c1O[C@H](CN(C)Cc1ccc(Oc3ccccc3)cc1)[C@H](C)CN([C@@H](C)CO)C2=O	PGC1a acetyl inh 100 (no result: NSD2 inh)
Cc1ccc2nc3ccc(N4CCCC4)nn3c(=O)c2c1	none (no result: Env fusion inh, MLL AF4-AF9 inh)
CC/C(=C\C1CCCCC1)C(NP(=O)(c1ccccc1)c1ccccc1)c1ccccc1 (stereo not given)	Env fusion inh 107 (no result: NSD2 inh)
C[C@@H]1CN([C@@H](C)CO)C(=O)c2cc(NC(=O)NC3CCCCC3)ccc2O[C@@H](C)CCCCO[C@@H]1CN(C)C(=O)Nc1ccc2c(c1)OCO2	none (no result: MLL AF4-AF9 inh, NSD2 inh)
COc1ccc(COC[B-](F)(F)F)cc1	GSIS activator 44 (no result: Env fusion inh, NSD2 inh)
COC(=O)[C@]1(Cc2ccccc2)N[C@H](CN(C)S(=O)(=O)c2ccc(-c3ccccc3)cc2)[C@@H]2C(=O)N(Cc3ccccc3)C(=O)[C@@H]21	Env fusion inh 59.3 (no result: NSD2 inh)
CCCc1cc(=O)n2[nH]cc(-c3ccc(Cl)cc3)c2n1	Env fusion inh 85 (no result: PGC1a acetyl inh)
O=C(CNC(=O)c1ccc(Cl)cc1)NCC(F)(F)F	none (no result: MLL AF4-AF9 inh, PGC1a acetyl inh)
N#CCCN(Cc1ccccc1)C(=O)c1cccs1	GSIS activator 40
Cc1ccc(S(=O)(=O)N(C)C[C@@H]2Oc3ccc(NC(=O)Nc4cccc5ccccc45)cc3CC(=O)N([C@H](C)CO)C[C@@H]2C)cc1	Env fusion inh 56.5[16.7 µM] (no result: NSD2 inh)
Cc1cc(Cl)c(S(=O)(=O)N2CCCCCC2)cc1OCC(=O)NC1CCCCC1	Env fusion inh 51 (no result: MLL AF4-AF9 inh, GSIS activator)
CN(C)C=C1C(=O)c2ccccc2C1=O	none (no result: Env fusion inh, MLL AF4-AF9 inh)
O=C(CSc1ccc(Br)cc1)N1CCN(S(=O)(=O)c2ccccc2)CC1	none
CC(C)NC(=O)N(C)C[C@H]1Oc2c(NC(=O)Nc3ccc(C(F)(F)F)cc3)cccc2C(=O)N([C@@H](C)CO)C[C@H]1C	Env fusion inh 56[16.7 µM] (no result: NSD2 inh)
CCOC(=O)C1=C(COC(=O)c2cccs2)NC(=O)NC1C (stereo not given)	GSIS activator 59 (no result: Env fusion inh, PGC1a acetyl inh)
CCCCCCCC[n+]1cccc2c3ccccc3ccc21	Env fusion inh 84
